Experimental data reported in PubChem BioAssay (NCATS).
Results filed as inconclusive are left out. Unmarked numbers belong to inactive results. Calls of active or inactive are those of the source. Calls follow the shape of the dose curve; as a rule, active = well fitted inhibition curve with a large enough effect; inconclusive = small, poorly fitted or top-dose-only effect; inactive = flat fitted curve, though single readings scatter.

Assay: P-glycoprotein substrates identified in KB-8-5-11 adenocarcinoma cell line, qHTS therapeutic library screen (AID 1346987); also: nearly all actives have a fitted effect of over 65% in size
Settings: KB-8-5-11 (P-gp overexpressing) viability, CellTiter-Glo, 72 h; series mostly up to 44.5 µM; activity change, negative = cytotoxicity: at the top concentration
Method in brief: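 In this qHTS, P-gp-rich KB-8-5-11 cells received library compounds across a concentration range. Viability was quantified by luminescence after 72 h at 37 degree C.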
% is scaled to controls: 0 for no effect and ±100 for the full control effect.

| SMILES | Potency | outcome | activity change, negative = cytotoxicity |
| --- | --- | --- | --- |
| CC1=C2C(=O)O[C@@H](c3ccoc3)[C@]2(C)CCC1 | inactive |  |  |
| C[C@@H]1CC[C@H]2C(C)(C)[C@H](O)[C@H](O)C[C@]2(C)[C@@]12Cc1c(O)cc3c(c1O2)CNC3=O |  | inactive |  |
| CC[C@H]1OC(=O)[C@H](C)[C@@H](O[C@H]2C[C@@](C)(OC)[C@@H](O)[C@H](C)O2)[C@H](C)[C@@H](O[C@@H]2O[C@H](C)C[C@H](N(C)C)[C@H]2O)[C@@](C)(O)C[C@@H](C)[C@@H]2N[C@@H](COCCOC)OC([C@H]2C)[C@]1(C)O |  | inactive |  |
| OC[C@H]1O[C@@H](OC(CCCCc2ccc(O)cc2)CCc2ccc(O)cc2)[C@H](O[C@@H]2OC[C@](O)(CO)[C@H]2O)[C@@H](O)[C@@H]1O (some centres undefined) |  | inactive [at 17.3 µM] |  |
| CCOC(=O)O[C@]1(C(=O)COC(=O)CC)CC[C@H]2[C@@H]3CCC4=CC(=O)C=C[C@]4(C)[C@H]3[C@@H](O)C[C@@]21C |  |  | -6.35% [at 17.3 µM] |
| NCc1ccccc1CC(=O)N[C@@H]1C(=O)N2C(C(=O)O)=C(CSc3nnnn3CC(=O)O)CS[C@H]12 |  |  | 23.3% [at 17.3 µM] |
| CC(=O)OC[C@]1(O)[C@H]2[C@H](OC(=O)CC(C)C)OC=C(CO[C@@H]3O[C@H](CO)[C@@H](O)[C@H](O)[C@H]3O)[C@H]2C[C@@H]1O |  | inactive [at 17.3 µM] |  |
| CCC(=O)NS(=O)(=O)c1ccc(-c2c(-c3ccccc3)noc2C)cc1 | inactive |  |  |
| CC(=O)OC1C(O)CC(O[C@@H]2O[C@H](CO)[C@@H](O)[C@H](O)[C@H]2O)C2CCC3C(=O)OC(c4ccoc4)CC3(C)C21 (some centres undefined) |  |  | 8.86% [at 17.3 µM] |
